# Data from ChEMBL document CHEMBL3988442, “University of Dundee, Small-Polar-MMV Screening Library” (2021).
# Among all 69,000 compounds or so, about 1,000 (1.4%) showed an effect of 50% or more. The sample holds strong results, similar compounds and a random draw of the others, so the mix is not that of the screen.
# Test system: Leishmania donovani
# Assay: Leishmania intramacrophage assay
# Type: functional, organism-based
# Set-up: scale not given: in the data most compounds retested in dose-response had high values
smiles,measurement,setting,value
Cc1nn(CCn2ccnc2-c2cc3n(n2)CCCNC3)c(C)c1Cl,Percent Effect,"30 µM, 30.03 µM",27.54%
COc1ccc(CN2CCCCCC2c2cccs2)c(OC)c1 (centres undefined),Percent Effect,"30.3 µM, […]",16.39%
Cc1nc(C2CCCN(C(=O)c3cc(-c4ccccc4)[nH]n3)C2)no1 (centres undefined),Percent Effect,"30.3 µM, […]",9.064%
CC(C)CCN1CC2(CCN(C(=O)C3(C)CCCCO3)CC2)OC1=O (centres undefined),Percent Effect,"30.3 µM, […]",6.725%
COc1ccc(C2=Nn3c(CCN)nnc3-c3ccccc3C2)cc1,Percent Effect,"30.3 µM, […]",89.23%
COc1ccc(C2=Nn3c(CCCN)nnc3-c3ccccc3C2)cc1,Percent Effect,"30.3 µM, […]",30.64%
COc1ccc(C2=Nn3c(CN)nnc3-c3ccccc3C2)cc1,Percent Effect,"30.3 µM, […]",36.2%
CC(=O)N1CCc2c(nc(N(C)C)nc2NCCCn2ccnc2)C1,Percent Effect,"30.3 µM, […]",-10.69%
CN(C)CCN1C[C@@H]2CN(C(=O)C3CCOC3)C[C@@H]2C1=O.O=C(O)C(F)(F)F (some centres undefined),Percent Effect,"30.3 µM, […]",-26.31%
Cc1cc(C(=O)N2CCC3(CCC(=O)N(CC(N)=O)C3)CC2)ccc1O,Percent Effect,"30.3 µM, […]",11.98%
CC(=O)N1CCC(NC(=O)c2cc(S(N)(=O)=O)ccc2C)CC1,Percent Effect,"30.3 µM, […]",-1.924%
Cc1ccc(S(N)(=O)=O)cc1C(=O)NC1CCCC1,Percent Effect,"30.3 µM, […]",54.24%
Cc1ccc(S(N)(=O)=O)cc1C(=O)NC1CCCN(C)C1 (centres undefined),Percent Effect,"30.3 µM, […]",17.05%
CNC(=O)CN(C)C(=O)c1cc(Cl)c(Cl)n1C,Percent Effect,"30.3 µM, […]",1.638%
NC(=O)N1CCC(C(=O)NC2CCc3nccn3C2)CC1 (centres undefined),Percent Effect,"30.3 µM, […]",-91.03%
C=Cc1cccc(CN2CCCn3nc(CNS(C)(=O)=O)cc3C2)c1,Percent Effect,"30.3 µM, […]",8.14%
Fc1cnc(N2C[C@@H](OCC3CCOCC3)[C@H]3OCCC[C@H]32)nc1.O=C(O)C(F)(F)F,Percent Effect,"30.3 µM, […]",63.79%
Fc1cnc(N2CCO[C@H]3[C@H](OCC4CCOCC4)CC[C@@H]32)nc1.O=C(O)C(F)(F)F,Percent Effect,"30.3 µM, […]",42.92%
O=C(O)C(F)(F)F.c1cnc(N2CCO[C@H]3[C@H](OCC4CCOCC4)CC[C@@H]32)nc1,Percent Effect,"30.3 µM, […]",26.14%
O=S(=O)(Cc1ccccc1CN1CC[C@H](CO)[C@H](O)C1)c1ccccc1,Percent Effect,"30.3 µM, […]",22.14%
N[C@@H]1CCN(Cc2ccccc2CS(=O)(=O)c2ccccc2)C[C@H]1O,Percent Effect,"30.3 µM, […]",11.27%
NC1CCCCN(Cc2ccccc2CS(=O)(=O)c2ccccc2)C1 (centres undefined),Percent Effect,"30.3 µM, […]",64.11%
Cc1cnn(C2CN(Cc3nc(-c4ccccn4)no3)C2)c1,Percent Effect,30 µM,-31.22%
O=S(=O)(c1ccccc1)N1CCN(CCn2ccnc2)CC1,Percent Effect,"30 µM, 30.03 µM",0.5728%
O=S(=O)(c1ccccc1)N1CCCN(CCCn2ccnc2)CC1,Percent Effect,"30 µM, 30.03 µM",52.87%
Cc1ccc(S(=O)(=O)N2CCN(CCCn3ccnc3)CC2)cc1,Percent Effect,"30.3 µM, […]",3.879%
CCc1cc(=O)[nH]c2nnc(SCC(=O)NC(C)C)n12,Percent Effect,"30.3 µM, […]",-15.02%
COc1ccc(C(=O)N2CC[C@@]3(O)CCCC[C@H]3C2)cc1OC,Percent Effect,"30.3 µM, […]",15.68%
Cc1ccc2cc(C3(O)CCN(C(=O)CSC(C)C)CC3)ccc2n1,Percent Effect,"30.3 µM, […]",27.25%
Cc1nc(C2CCCNC2)nc2c1CCCN2Cc1ccccn1.Cl.Cl (centres undefined),Percent Effect,"30.3 µM, […]",30.18%
CNc1cc(-c2ccc(COCCN)cc2)c2cc[nH]c2n1,Percent Effect,"30.3 µM, […]",-14.52%
CNc1cc(-c2ccccc2CN)c2cc[nH]c2n1,Percent Effect,"30.3 µM, […]",31.34%
CNc1cc(-c2cccc(CN)c2)c2cc[nH]c2n1,Percent Effect,"30.3 µM, […]",52.08%
C=C(C)CN1CCC(C(=O)c2cc(F)ccc2F)CC1,Percent Effect,30 µM,41.7%
Cc1cccc2c1nc(CCO)n2-c1ccc(C(=O)N2CCOCC2)o1,Percent Effect,"30.3 µM, […]",26.23%
CC(=O)N1N=C(COc2ccc(C)cc2)OC1c1ccc(N(C)C)cc1 (centres undefined),Percent Effect,"30.3 µM, […]",54.92%
COc1ccc(C2OC(COc3ccc(C)cc3)=NN2C(C)=O)cc1 (centres undefined),Percent Effect,"30.3 µM, […]",8.051%
COCCNc1nc(N2CCOCC2)nc2nccnc12,Percent Effect,"30.3 µM, […]",21.04%
CC(C)=CCN1CCN(C(=O)C2CC2)CC1,Percent Effect,"30.3 µM, […]",-4.864%
COc1ccccc1CC(NC(=O)N1CCC[C@@H]1CO)C(C)C (some centres undefined),Percent Effect,"30.3 µM, […]",9.914%
CS(=O)(=O)CCNC(=O)Nc1sc2ccccc2c1Cl,Percent Effect,"30.3 µM, […]",-48.56%
CN(C)CC(C)(O)CNC(=O)Nc1sc2ccccc2c1Cl (centres undefined),Percent Effect,"30.3 µM, […]",53.76%
CN(C)C(=O)CCNC(=O)Nc1sc2ccccc2c1Cl,Percent Effect,"30.3 µM, […]",-8.505%
CN(CC(=O)NC(Cc1ccsc1)c1cccnc1)Cc1cccnc1.Cl (centres undefined),Percent Effect,"30.3 µM, […]",2.46%
O=c1[nH]c2c(c(=O)n1C1CCCCC1)CCC2Nc1ccccc1Cl (centres undefined),Percent Effect,"30 µM, 30.03 µM",19.4%
CC(CNC(=O)c1cccc(-n2cccn2)n1)Cn1ccnc1 (centres undefined),Percent Effect,"30.3 µM, […]",11.75%
O=C(NC[C@H]1CC[C@H](c2ccnc3ncnn32)CC1)c1ccccn1,Percent Effect,"30.3 µM, […]",56.14%
O=C(NC[C@H]1CC[C@H](c2ccnc3ncnn32)CC1)C1CC1,Percent Effect,"30.3 µM, […]",16.97%
COCC(=O)NC[C@H]1CC[C@H](c2ccnc3ncnn32)CC1,Percent Effect,"30.3 µM, […]",23.66%
COc1ccc(OCc2noc(CN(C)C3CCS(=O)(=O)C3)n2)cc1 (centres undefined),Percent Effect,"30.3 µM, […]",17.47%
O=C(CC1=CCCCC1)Nc1ccc(CN2C(=O)CCC2=O)cc1,Percent Effect,"30.3 µM, […]",-19.22%
C[C@@H]1CN(C2CCN(c3ccccc3F)CC2)C[C@]1(C)O,Percent Effect,"30.3 µM, […]",31.62%
CC(=O)N[C@@H]1CN(C2CCN(c3ccccc3F)CC2)C[C@H]1C(C)C,Percent Effect,"30.3 µM, […]",-2.556%
C[C@@H]1CN(C2CCN(c3ccccc3F)CC2)CC[C@]1(C)O,Percent Effect,"30.3 µM, […]",62.06%
CCC(O)CN1CCN(C(=O)c2cccn2Cc2ccccc2)CC1 (centres undefined),Percent Effect,"30 µM, 30.03 µM",13.25%
Cn1cc(C(=O)N[C@H]2CN(Cc3nccs3)[C@@H]3CCCO[C@H]23)cn1.O=C(O)C(F)(F)F,Percent Effect,"30.3 µM, […]",15.38%
CC(NCc1ccncc1)c1cc2c(cc1Br)OCCO2 (centres undefined),Percent Effect,"30.3 µM, […]",16.23%
CC(NCc1cccc2c1OCCO2)c1cc2c(cc1Br)OCCO2 (centres undefined),Percent Effect,"30.3 µM, […]",73.82%
CC(NCc1ccccn1)c1cc2c(cc1Br)OCCO2 (centres undefined),Percent Effect,"30.3 µM, […]",16.93%
O=C(NCCNc1ncccn1)N1CCN(c2nccs2)CC1,Percent Effect,"30.3 µM, […]",13.95%
CS(=O)(=O)Cc1cc(F)ccc1NCc1nnsc1Cl,Percent Effect,"30.3 µM, […]",-4.772%
Cn1ccnc1CN1CCC2(COCCN(Cc3ccsc3)C2)C1 (centres undefined),Percent Effect,"30 µM, 30.03 µM",46.66%
Cn1ccnc1CN1CCC2(CC1)COCCN(S(C)(=O)=O)C2.O=C(O)C(F)(F)F,Percent Effect,"30.3 µM, […]",39.8%
Cn1ccnc1CN1CCC2(CC1)COCCN(c1ncccn1)C2,Percent Effect,"30.3 µM, […]",59.31%
